Here are results for 22 compounds from PubChem BioAssay (NCATS).

Molecules are shown by their SMILES. Inconclusive results are not listed. Activity calls are given as the source filed them. The call rests on the fitted dose curve; in most records, active means well fitted cell-killing curve with a large enough effect; inconclusive means small, poorly fitted or top-dose-only effect, or effect the other way; inactive means no such curve, though single readings can be large or run the other way.

A short description of experiment [1]: Quantitative High-Throughput drug screen in 47 multiple myeloma cell lines against the NCATS MIPE library collection: XG1_PLB cell viability assay (AID 1919866). Further: nearly all actives have a fitted effect of over 35% in size. The method, boiled down: (§1)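 qHTS format: cells plated (500/well), pin-dosed with MIPE 4.0 compounds, kept 48 h at 37 °C. Readout was CellTiter-Glo luminescence, median RLU.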
The nature of experiment [2]: Quantitative High-Throughput drug screen in 47 multiple myeloma cell lines against the NCATS MIPE library collection: UTMC2_PLB cell viability assay (AID 1919868). Further: nearly all actives have a fitted effect of over 55% in size. As to conditions: CellTiter-Glo ATP luminescence, 48 h; viability (% of DMSO control): at 45.8 µM (top of the series). The method, boiled down: as §1
Experiment [3] is described as follows: Quantitative High-Throughput drug screen in 47 multiple myeloma cell lines against the NCATS MIPE library collection: PE2_PLB cell viability assay (AID 1919869). Further: nearly all actives have a fitted effect of over 35% in size. The gist of the method: as §1
Experiment [4] in a line: Quantitative High-Throughput drug screen in 47 multiple myeloma cell lines against the NCATS MIPE library collection: PCM6_Riken cell viability assay (AID 1919870). Further: nearly all actives have a fitted effect of over 30% in size. The gist of the method:
as §1

Experiment [5] is described as follows: Quantitative High-Throughput drug screen in 47 multiple myeloma cell lines against the NCATS MIPE library collection: OPM2_DSMZ cell viability assay (AID 1919872). Further: nearly all actives have a fitted effect of over 30% in size. The method, boiled down:
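We plated 500 myeloma cells per well, pinned in MIPE 4.0 compounds, and incubated for 48 hours at 37C. ATP was then quantified with CellTiter-Glo, with DMSO and media-only wells defining 100% and 0%.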

Experiment [6] in a line: Quantitative High-Throughput drug screen in 47 multiple myeloma cell lines against the NCATS MIPE library collection: VP6_DJ cell viability assay (AID 1919867). Further: nearly all actives have a fitted effect of over 40% in size. The method, boiled down:
as §1

The nature of experiment [7]: Quantitative High-Throughput drug screen in 47 multiple myeloma cell lines against the NCATS MIPE library collection: KMS11_JCRBsus cell viability assay (AID 1919873). Further: nearly all actives have a fitted effect of over 50% in size. The gist of the method: as §1
Experiment [8] is described as follows: Quantitative High-Throughput drug screen in 47 multiple myeloma cell lines against the NCATS MIPE library collection: RPMI8226_ATCC cell viability assay (AID 1919871). Further: nearly all actives have a fitted effect of over 30% in size. The method, boiled down:
as §1
Potency means the concentration at half of the fitted maximal effect.

`CN(C)CC[C@H](c1ccc(Cl)cc1)c1ccccn1`: the Potency in experiment [1] was 6.62 µM (active). The Potency entry in experiment [2], in experiment [3], in experiment [4] and in experiment [5] was “inactive” throughout.

With `CON=C(C(=O)N[C@@H]1C(=O)N2C(C(=O)O)=C(CSC(=O)c3ccco3)CS[C@H]12)c1csc(N)n1`, the Potency result in experiment [6], in experiment [3], in experiment [5] and in experiment [7] was “inactive” in each case.

On to `CC(=O)ON=C1C(c2c(O)[nH]c3cc(Br)ccc23)=Nc2ccccc21`, for which the Potency in experiment [1] is 1.66 µM (active); in experiment [6], 2.64 µM (active); in experiment [3], 4.69 µM (active); in experiment [4], 2.96 µM (active); in experiment [5], 18.7 µM (active).

For the compound `CCn1c(=O)c2c(nc(C=Cc3ccc(OC)c(OC)c3)n2C)n(CC)c1=O`, the Potency entry in experiment [1], in experiment [4] and in experiment [7] was “inactive” in each case. Further, the Potency in experiment [3] is 14.8 µM (active).

`CC(=CC(=O)Nc1ccccc1C(=O)O)c1ccc2ccccc2c1`: the Potency in experiment [6] was 18.7 µM (active); in experiment [3], 23.5 µM (active). Moreover, the Potency result in experiment [5] and in experiment [7] was “inactive” throughout.

As for `Cn1cc(-c2ccc3ncc(Cc4ccc5ncccc5c4)n3n2)cn1`, the Potency in experiment [4] is 13.2 µM (active). Moreover, in experiment [5], the Potency result was “inactive”.

Turning to `Cc1coc2c1C(=O)C(=O)c1c-2ccc2c(C)cccc12`, the Potency was 11.8 µM (active) in experiment [6] and 3.72 µM (active) in experiment [4].

With `CC(C)(O)CC[C@@H](O)[C@](C)(O)[C@H]1CC[C@@]2(O)C3=CC(=O)[C@@H]4C[C@@H](O)[C@@H](O)C[C@]4(C)[C@@H]3CC[C@]12C`, the Potency result in experiment [1], in experiment [3], in experiment [4] and in experiment [5] was “inactive” throughout.

As for `CN[C@H](CC(C)C)C(=O)N[C@H]1C(=O)N[C@@H](CC(N)=O)C(=O)N[C@@H]2C(=O)N[C@H]3C(=O)N[C@H](C(=O)N[C@H](C(=O)O)c4cc(O)cc(O)c4-c4cc3ccc4O)[C@H](O)c3ccc(c(Cl)c3)Oc3cc2cc(c3O[C@@H]2O[C@H](CO)[C@@H](O)[C@H](O)[C@@H]2O[C@H]2C[C@](C)(N)[C@H](O)[C@H](C)O2)Oc2ccc(cc2Cl)[C@H]1O`, the Potency result in experiment [1], in experiment [3], in experiment [5] and in experiment [7] was “inactive” throughout. Moreover, in experiment [6], the Potency was 13.2 µM (active).

For `c1ccc2c(Oc3nc(Nc4ccc(N5CCOCC5)cc4)c4ncn(C5CCCCC5)c4n3)cccc2c1`, the Potency in experiment [6] was 14.8 µM (active). Besides, the Potency result in experiment [3], in experiment [4] and in experiment [8] was “inactive” in each case.

In the case of `CCCCCN=C(N)NN=Cc1c[nH]c2ccc(OC)cc12`, the Potency in experiment [1] is 2.35 µM (active); in experiment [3], 4.18 µM (active); in experiment [8] it was 14.8 µM (active); in experiment [5], 10.5 µM (active); in experiment [7] it was 2.64 µM (active).

On to `OCC(O)C(O)C(O)CO` (stereo not drawn), for which the Potency result in experiment [3] and in experiment [4] was “inactive” in each case.

In the case of `N#Cc1cc(NC(=O)Nc2nnc(-c3ccncc3)s2)ccc1-c1cn[nH]c1`, the Potency entry in experiment [3], in experiment [4], in experiment [8], in experiment [5] and in experiment [7] was “inactive” each time.

Consider `Oc1ccc([C@@H]2Oc3ccc(O)cc3[C@@H]3CCC[C@@H]32)cc1`, for which the figures for the Potency in experiment [5] and in experiment [7] were 33.2 µM (active) and 7.43 µM (active), respectively.

As to `CCOC(=O)C=C[C@H](C[C@@H]1CCNC1=O)NC(=O)[C@@H](CC(=O)[C@@H](NC(=O)c1cc(C)on1)C(C)C)Cc1ccc(F)cc1`, the Potency result in experiment [1], in experiment [3], in experiment [4], in experiment [8], in experiment [5] and in experiment [7] was “inactive” in each case.

On to `CC1=C(C(=O)Nc2cc3cn[nH]c3cc2F)C(c2ccc(Cl)cc2F)N=C(c2ccnc(Cl)c2)N1` (stereo not drawn), for which the Potency in experiment [6] was 18.7 µM (active); in experiment [4], 6.62 µM (active); in experiment [7], 14.8 µM (active).

Turning to `FC(F)c1nc2ccccc2n1-c1nc(N2CCOCC2)nc(N2CCOCC2)n1`, the Potency in experiment [6] is 0.132 µM (active); in experiment [2], 0.118 µM (active); in experiment [3], 0.372 µM (active); in experiment [8] it was 0.296 µM (active); in experiment [5], 2.09 µM (active).

Turning to `CC(C)(O)[C@H]1CC[C@@](C)([C@H]2[C@@H](O)C[C@@]3(C)[C@@H]4C[C@H](O[C@@H]5O[C@H](CO)[C@@H](O)[C@H](O)[C@@H]5O)[C@H]5C(C)(C)[C@@H](O[C@@H]6OC[C@@H](O)[C@H](O)[C@@H]6O)CC[C@@]56C[C@@]46CC[C@]23C)O1`, the Potency result in experiment [1], in experiment [2], in experiment [4], in experiment [5] and in experiment [7] was “inactive” in each case.

In the case of `c1cc(CN2CCCNCCNCCCNCC2)ccc1CN1CCCNCCNCCCNCC1`, the Potency entry in experiment [1], in experiment [6], in experiment [3], in experiment [5] and in experiment [7] was “inactive” each time.

As for `O=C1NC(=O)[C@@H](c2cn3c4c(cccc24)CCC3)[C@H]1c1c[nH]c2ccccc12`, the Potency was 0.0332 µM (active) in experiment [1]; 0.526 µM (active) in experiment [6]; 1.87 µM (active) in experiment [3]; 5.9 µM (active) in experiment [4]; 16.6 µM (active) in experiment [8]; 1.32 µM (active) in experiment [5]. The Potency in experiment [7] is 0.118 µM (active).

Regarding `N#CC(=C(N)Sc1ccc(N)cc1)c1ccccc1C(F)(F)F`, the Potency was 2.96 µM (active) in experiment [3] and 13.2 µM (active) in experiment [8]. The Potency entry in experiment [4] and in experiment [5] was “inactive” each time.

On to `O=C(O)[C@H](CC(=O)N1C[C@@H]2CCCC[C@H]2C1)Cc1ccccc1`, for which the Potency result in experiment [2], in experiment [3], in experiment [4], in experiment [5] and in experiment [7] was “inactive” in each case.
